In test [1] the test system is Wnt5a (protein binding on small-molecule microarray). As to the kind of experiment: Wnt5a binders on small-molecule microarray, primary screen, biophysical, 635/667 nm fluorescence (AID 1142).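 Further: fluorescence read at 667 nm with signal to noise per printed feature.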 The following applies: 635 nm fluorescence, higher = more signal.
A short description of test [2]: cell viability in Huh7 cells, primary screen, cytotoxicity control for HCV replication inhibitor project, CellTiter-Glo luminescence, basal, 48 h (AID 1143).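 Further: Huh7 hepatoma cells carrying a hepatitis C replication reporter with no stimulus; test concentration not given here.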 The following applies: Huh7 HCV replicon, higher = more signal, called active from +8 up or from −8 down.
A short description of test [3]: P. aeruginosa biofilm formation inhibitors, primary screen, PAO1 strain, BacTiter-Glo luminescence, LB-PBS (AID 1144). To be noted: 12 h, higher = more signal.
A short description of test [4]: CREB reporter modulators without forskolin, primary screen, cell-based, PC12, CRE-LacZ reporter, unstimulated (AID 1145). To be noted: no forskolin, luminescence, 4.5 h, higher = more signal, called active from +8 up or from −8 down.
A short description of test [5]: CREB reporter modulators under forskolin, primary screen, cell-based, PC12, CRE-LacZ reporter, forskolin-stimulated (AID 1146).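 Further: PC12 cells with 6xCRE LacZ reporter stimulated by forskolin 10 µM; beta-galactosidase reporter signal reflecting CREB driven transcription.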 To be noted: luminescence, 4.5 h, higher = more signal, called active from +8 up or from −8 down.
In test [6] the target is Streptavidin (Streptomyces avidinii) (UniProt P22629). As to the kind of experiment: streptavidin binders on small-molecule microarray, primary screen, artefact control for SMM compound annotation, biophysical, 635/667 nm fluorescence (AID 1147).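 Further: signal reflects streptavidin binding to arrayed compounds as a control protein.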 The following applies: streptavidin binding, higher = more signal.
Streptavidin (Streptomyces avidinii), sequence (P22629 whole entry, looked up): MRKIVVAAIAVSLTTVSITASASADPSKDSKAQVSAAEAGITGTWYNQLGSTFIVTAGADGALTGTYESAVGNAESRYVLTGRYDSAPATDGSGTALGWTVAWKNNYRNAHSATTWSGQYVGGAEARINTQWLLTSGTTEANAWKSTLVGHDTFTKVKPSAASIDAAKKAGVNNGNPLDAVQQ
The nature of test [7]: small-molecule binders of probe aInhba, primary screen, biochemical, small-molecule microarray, 635/667 nm fluorescence (AID 1148).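 Further: score merges 667nm spot fluorescence with signal-to-noise for antibody binding to printed compounds.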 To be noted: higher = more signal.
Test [8] deals with Torsin-1A (Homo sapiens) (UniProt O14656). As to the kind of experiment: torsin A binders from cell lysate, primary screen, small-molecule microarray, wild-type, 635/667 nm (AID 1149). To be noted: COS7 hTOR1A-WT lysate, 635 nm fluorescence, higher = more signal.
Torsin-1A (Homo sapiens), sequence (O14656 whole entry, looked up): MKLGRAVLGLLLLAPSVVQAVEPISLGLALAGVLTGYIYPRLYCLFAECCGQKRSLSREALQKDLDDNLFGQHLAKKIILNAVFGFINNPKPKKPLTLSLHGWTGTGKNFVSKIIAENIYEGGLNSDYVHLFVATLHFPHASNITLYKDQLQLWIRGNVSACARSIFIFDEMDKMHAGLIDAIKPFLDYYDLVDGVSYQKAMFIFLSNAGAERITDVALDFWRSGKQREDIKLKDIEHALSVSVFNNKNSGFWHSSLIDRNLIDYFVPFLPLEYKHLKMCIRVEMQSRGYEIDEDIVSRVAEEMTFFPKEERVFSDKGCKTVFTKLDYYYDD
Test [9] has the same target. As to the kind of experiment: small-molecule binders of mutant TOR1A in lysate, primary screen, cell lysate, small-molecule microarray, COS7 lysate, 635/667 nm fluorescence (AID 1150).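 Further: score pools 667 nm emission and signal to noise measuring lysate protein binding.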 The following applies: COS7 hTOR1A mutant lysate, 635 nm fluorescence, higher = more signal.
Test [10] concerns Sonic hedgehog protein (Shh). As to the kind of experiment: small-molecule binders of Shh protein, primary screen, biochemical, small-molecule microarray, 635/667 nm fluorescence (AID 1151).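 Further: Shh protein binding to compounds spotted on small-molecule microarray slides; score combines spot fluorescence intensity with signal-to-noise across triplicate slides.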 The following applies: small-molecule microarray binding, 635 nm fluorescence; higher = more signal.
A short description of test [11]: E. coli DRC41 culture turbidity changes, primary screen, E. coli filamentation inducer project, strain DRC41, OD650, 48 h (AID 1152).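 Further: E. coli MC1000 strain DRC41 lacking acrAB efflux pump and sulA.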 The following applies: E. coli DRC41 (acrAB sulA), higher = more signal, called active from +8 up or from −8 down.
A short description of test [12]: small-molecule binders of probe aLefty1, primary screen, biochemical, small-molecule microarray, 635/667 nm fluorescence (AID 1153).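 Further: score merges spot fluorescence with signal-to-noise ratio from the scanned slide images.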 The following applies: higher = more signal.
Test [13] can be described thus: PSAC antagonists in infected red cells, primary screen, cell-based, P. falciparum Indochina, OD700, 1 h (AID 1154). The following applies: P. falciparum Indochina infected RBC osmotic lysis, higher = more signal, called active from +8 up or from −8 down.
Test [14] can be described thus: PSAC antagonists in infected red cells, primary screen, cell-based, P. falciparum Indochina, OD700, 2 h (AID 1155).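 Further: lysis reports solute entry through the parasite surface anion channel PSAC; channel blockers reduce lysis of infected cells.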 The following applies: P. falciparum Indochina infected erythrocytes, osmotic lysis OD700; higher = more signal, called active from +8 up or from −8 down.
Test [15] in a line: osmotic lysis modulators in infected erythrocytes, primary screen, PSAC antagonist project, cell-based, P. falciparum Indochina, OD700, 3 h (AID 1156). To be noted: higher = more signal, called active from +8 up or from −8 down.
A short description of test [16]: PSAC antagonists in infected red cells, primary screen, cell-based, P. falciparum Indochina, OD700, 18 h (AID 1157). The following applies: P. falciparum Indochina infected erythrocytes, osmotic lysis OD700, 18 h; higher = more signal, called active from +8 up or from −8 down.
A short description of test [17]: modulators of S6 phosphorylation in cells, primary screen, cell-based, A549, cytoblot, luminescence, serum-stimulated (AID 1158).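 Further: serum-stimulated A549 lung adenocarcinoma cells; signal is phosphorylated S6 detected by cytoblot immunostaining with HRP secondary.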 The following applies: A549 phospho-S6 cytoblot, 5 h, higher = more signal.
Test [18] concerns the target NADPH oxidase 2 (Homo sapiens) (UniProt P04839). As to the kind of experiment: NOX2-dependent H2O2 signal modulators, primary screen, NOX inhibitor project, cell-based, HEK293-NOX2, PMA-stimulated, Amplex Red fluorescence (AID 1159). Further: test concentration not given here. To be noted: 45 min, higher = more signal, called active from +8 up or from −8 down.
Test [19] has as its target NADPH oxidase 4 (Homo sapiens) (UniProt Q9NPH5). As to the kind of experiment: NOX4-dependent H2O2 signal modulators, primary screen, NOX inhibitor project, cell-based, HEK293-NOX4, tetracycline-induced, Amplex Red fluorescence (AID 1160). To be noted: 45 min, higher = more signal, called active from +8 up or from −8 down.
In test [20] the target is NADPH oxidase 5 (Homo sapiens) (UniProt Q96PH1). In words: NOX5-dependent H2O2 signal modulators, primary screen, NOX inhibitor project, cell-based, HEK293-NOX5, Amplex Red fluorescence (AID 1161). The following applies: HEK293-NOX5, ionomycin, 45 min, higher = more signal.
NADPH oxidase 5 (Homo sapiens), sequence (Q96PH1 whole entry, looked up): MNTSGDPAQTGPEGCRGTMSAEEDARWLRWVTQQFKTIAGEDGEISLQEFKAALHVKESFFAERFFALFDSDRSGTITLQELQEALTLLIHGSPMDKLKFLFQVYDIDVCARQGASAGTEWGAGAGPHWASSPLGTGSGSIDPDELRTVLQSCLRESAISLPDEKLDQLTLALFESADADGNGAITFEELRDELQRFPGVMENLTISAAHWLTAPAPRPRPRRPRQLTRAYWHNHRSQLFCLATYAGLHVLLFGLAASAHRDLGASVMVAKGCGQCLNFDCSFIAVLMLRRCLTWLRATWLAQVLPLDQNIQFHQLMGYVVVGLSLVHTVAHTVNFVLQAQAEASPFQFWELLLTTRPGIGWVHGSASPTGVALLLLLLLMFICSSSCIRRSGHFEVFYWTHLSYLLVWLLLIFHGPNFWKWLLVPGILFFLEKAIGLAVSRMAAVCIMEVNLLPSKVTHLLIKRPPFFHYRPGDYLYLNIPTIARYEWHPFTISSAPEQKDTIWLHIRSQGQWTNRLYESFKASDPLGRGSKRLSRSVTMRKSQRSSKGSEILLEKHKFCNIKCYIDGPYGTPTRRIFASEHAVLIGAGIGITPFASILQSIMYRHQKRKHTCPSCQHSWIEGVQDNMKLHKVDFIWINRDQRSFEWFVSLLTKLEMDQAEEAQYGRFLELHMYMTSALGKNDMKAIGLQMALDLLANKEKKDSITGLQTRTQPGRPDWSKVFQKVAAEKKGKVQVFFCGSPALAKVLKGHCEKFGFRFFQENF

The results in this text go back to PubChem BioAssay.

Calls of active or inactive are those of the source. Unless noted, how the calls were made is not given here.

NADPH oxidase 2 (Homo sapiens), sequence (P04839 whole entry, looked up): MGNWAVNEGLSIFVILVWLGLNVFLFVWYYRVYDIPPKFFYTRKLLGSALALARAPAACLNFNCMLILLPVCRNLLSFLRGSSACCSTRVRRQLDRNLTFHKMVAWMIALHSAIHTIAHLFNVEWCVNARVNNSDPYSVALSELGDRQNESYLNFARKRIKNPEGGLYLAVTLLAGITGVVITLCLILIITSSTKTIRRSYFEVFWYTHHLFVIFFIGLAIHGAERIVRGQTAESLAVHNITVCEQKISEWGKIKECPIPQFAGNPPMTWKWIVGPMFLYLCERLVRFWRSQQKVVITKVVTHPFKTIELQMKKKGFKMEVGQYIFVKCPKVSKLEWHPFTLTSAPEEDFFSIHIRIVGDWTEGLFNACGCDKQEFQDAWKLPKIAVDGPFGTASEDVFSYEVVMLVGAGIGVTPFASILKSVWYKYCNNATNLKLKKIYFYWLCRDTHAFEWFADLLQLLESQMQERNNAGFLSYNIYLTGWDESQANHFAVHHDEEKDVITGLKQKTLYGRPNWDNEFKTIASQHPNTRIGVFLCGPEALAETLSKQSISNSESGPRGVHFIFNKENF
NADPH oxidase 4 (Homo sapiens), sequence (Q9NPH5 whole entry, looked up): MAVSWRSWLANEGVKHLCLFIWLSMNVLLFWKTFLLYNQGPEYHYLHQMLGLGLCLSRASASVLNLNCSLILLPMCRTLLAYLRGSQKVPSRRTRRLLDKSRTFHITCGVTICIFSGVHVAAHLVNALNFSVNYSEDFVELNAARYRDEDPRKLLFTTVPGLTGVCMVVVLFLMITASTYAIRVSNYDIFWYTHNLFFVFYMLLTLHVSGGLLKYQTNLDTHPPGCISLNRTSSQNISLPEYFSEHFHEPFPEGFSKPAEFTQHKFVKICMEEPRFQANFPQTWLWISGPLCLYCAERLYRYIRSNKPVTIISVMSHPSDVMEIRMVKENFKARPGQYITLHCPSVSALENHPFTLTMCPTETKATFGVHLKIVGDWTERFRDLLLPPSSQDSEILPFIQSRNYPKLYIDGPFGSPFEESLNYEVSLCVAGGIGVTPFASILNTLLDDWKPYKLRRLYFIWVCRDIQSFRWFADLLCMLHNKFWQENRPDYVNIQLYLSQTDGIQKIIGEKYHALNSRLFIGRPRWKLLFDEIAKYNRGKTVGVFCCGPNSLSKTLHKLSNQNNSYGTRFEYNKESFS

Take `C#CCN([C@@H](Cc1ccccc1)C(=O)OC)[C@@H](/C=C/C1CC1)[C@H](O)Cc1ccccc1`: the composite z-score in test [1] was -0.476; in test [6], -0.676; in [7], -0.157; in [8], 0.239; in test [9], -0.211; in [10], 0.314. In test [12], this compound came in with a composite z-score of -0.0538. The z-score in [2] was -3.22 (inactive); in [3] it was 0.398 (inactive); in test [4] it was 1.67 (inactive); in [5] it was -0.0949 (inactive); in test [11], -0.634 (inactive); in test [13], 1.09 (inactive). The z-score in test [14] was 0.443 (inactive); in test [15], -0.0572 (inactive); in test [16], -0.307 (inactive); in test [17], -0.169; in test [18] it was -0.284 (inactive); in test [19], -0.417 (inactive). In [20], this compound showed a z-score of -2.34.
On to `COCCCNC(=O)[C@@H]1c2ccccc2C(=O)N(C(C)C)[C@H]1c1ccc(CO)cc1`, for which the composite z-score was 0.389 in test [1]; -0.337 in [6]; -0.045 in test [7]; -0.17 in [8]; 0.0072 in test [9]; 0.499 in test [10]. This compound also showed a composite z-score in test [12] of 0.142. In addition, the z-score in test [2] is -0.293 (inactive); in test [3] it was 0.701 (inactive); in test [4], -0.179 (inactive); in test [5] it was 0.312 (inactive); in [11] it was -0.476 (inactive); in [13], 0.178 (inactive). Further, the z-score in test [14] was 0.211 (inactive); in test [15], -0.172 (inactive); in [16] it was 0.206 (inactive); in test [17], 0.219; in [18], 0.161 (inactive); in test [19], -0.904 (inactive). Moreover, the z-score in test [20] is -0.51.
With `CC(C)C(CO)N1C(=O)[C@@H]2[C@H]3C(=O)OCC=C[C@H]3OC23C=CCN(c2ccc(Cl)cc2)C(=O)[C@@H]13` (stereo not given in full), the composite z-score in test [1] is -0.0632; in [6], -0.446; in test [7] it was -0.0987; in test [8], -0.677; in test [9] it was -0.377; in [10], -0.339. The same compound registered a composite z-score in test [12] of -0.0642. Moreover, the z-score is -0.755 (inactive) in test [2]; 2.84 (inactive) in test [3]; 0.203 (inactive) in test [4]; -0.652 (inactive) in test [5]; 0.284 (inactive) in test [11]; 0.0695 (inactive) in test [13]. In addition, the z-score in test [14] was 0.406 (inactive); in test [15], 1.06 (inactive); in test [16] it was 0.035 (inactive); in [17], -0.4; in test [18], 1.1 (inactive); in test [19], 0.164 (inactive). For the same compound, the z-score in test [20] was determined as 1.78.
On to `CC1CC/C=C\[C@H]2OC34C=CCN(C(C)C)C(=O)[C@H]3N(CCO)C(=O)[C@@H]4C2C(=O)O1` (stereo not given in full), for which the composite z-score in test [1] is -0.417; in test [6], -1.14; in test [7], -0.203; in [8] it was -0.737; in test [9], -1.17; in test [10], -0.778. In [12], this compound gave a composite z-score of -0.101. Also, the z-score in test [2] was -0.177 (inactive); in test [3] it was 0.591 (inactive); in test [4], -0.619 (inactive); in test [5], -0.599 (inactive); in test [11] it was 0.904 (inactive); in [13] it was 0.158 (inactive). Besides, the z-score in [14] is 0.22 (inactive); in [15] it was -0.285 (inactive); in test [16], 0.112 (inactive); in test [17] it was 1.86; in [18], 2.21 (inactive); in test [19] it was -0.785 (inactive). The compound further showed a z-score in test [20] of 2.03.
